Hits are enriched below; roughly 3.5% of the tested compounds scored in any of these assays.
TEAD-YAP block = TEAD-YAP interaction inhibition. 640,000 tested, 1.4% active. inhibition, % at 9.12 µM. HEK-TIYL cells, TEAD-Gal4/YAP UAS-luciferase luminescence; in the data active means inhibition above about 32%
GPR151 ag = activates the human receptor GPR151 | Q8TDV0 | 650,000 tested, 1% active | PathHunter beta-arrestin GPR151 cells, luminescence | AID 1508602 | activation, % at 11.2 µM; in the data active means activation above about 4.9%
Target sequence (Q8TDV0 whole entry, looked up): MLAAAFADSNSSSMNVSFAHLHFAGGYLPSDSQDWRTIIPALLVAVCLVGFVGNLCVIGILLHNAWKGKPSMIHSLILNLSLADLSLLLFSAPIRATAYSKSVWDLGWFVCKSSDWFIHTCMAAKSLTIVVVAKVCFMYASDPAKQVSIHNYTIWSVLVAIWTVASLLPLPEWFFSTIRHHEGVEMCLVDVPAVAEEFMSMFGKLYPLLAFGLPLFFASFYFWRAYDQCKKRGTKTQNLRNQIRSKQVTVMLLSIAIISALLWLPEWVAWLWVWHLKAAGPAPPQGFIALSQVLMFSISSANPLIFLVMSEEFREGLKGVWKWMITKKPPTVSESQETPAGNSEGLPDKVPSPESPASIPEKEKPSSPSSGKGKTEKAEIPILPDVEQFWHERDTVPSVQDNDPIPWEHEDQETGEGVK
MITF primary = inhibitors of human MITF | AID 1259374 | 650,000 tested, 0.91% active | inhibition, % at 2.6 µM | O75030 | AlphaScreen MITF homodimerization, bead proximity signal; in the data active means inhibition above about 50%
FBW7 act = human FBW7 E3 ligase activation, primary screen; AlphaScreen FBW7–phospho-cyclin E peptide binding, activator screen; normalized activity (activation), % at 26.1 µM; AID 1259310; 650,000 tested, 0.13% active; in the data active means normalized activity above about 1.9%;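 further: purified mutant Fbw7 with reduced substrate affinity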
MITF confirm = confirmation of human MITF inhibitors; AlphaScreen MITF homodimerization, biotin/His-MITF beads; AID 1259372; inhibition, % at 2.6 µM; 4,700 tested, 16% active; shares compounds with MITF primary;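 active means inhibition above a cutoff derived from the DMSO control wells, cut at about 28% in these data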;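 further: inhibitors lower the bead chemiluminescence by keeping MITF from dimerizing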
AS interf DR = AlphaScreen optical interference, dose response counter-screen; shares compounds with MITF primary; AlphaScreen optical interference counterscreen, cell-free; IC50, µM; 480 tested, 6% active; call rule not given here
AlphaScreen intf2 = optically interferes with AlphaScreen signal | 4,700 tested, 7.6% active | LysRS AlphaScreen counterscreen, signal interference, triplicate | AID 1259376 | inhibition, % at 2.6 µM | shares compounds with MITF primary;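 active means inhibition above a cutoff derived from the DMSO control wells, cut at about 30% in these data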
A number is an active result.

Results for CCCCN1COc2c(cc(Cl)c3cccnc23)C1 ?
TEAD-YAP block: 41.4; GPR151 ag: inactive; MITF primary: 77.8; FBW7 act: inactive; MITF confirm: 72.6; AlphaScreen intf2: 100.3

How did COC(=O)c1ccccc1NS(=O)(=O)c1ccc(Br)cc1 do in these assays?
TEAD-YAP block: inactive; GPR151 ag: inactive; MITF primary: inactive; FBW7 act: inactive

How did CCC1CN(CC(=O)NC2C3CC4CC(C3)CC2C4)Cc2cc(OC)ccc2O1 (stereo not drawn) do in these assays?
TEAD-YAP block: inactive; GPR151 ag: inactive; MITF primary: 60; FBW7 act: inactive; MITF confirm: inactive; AlphaScreen intf2: inactive

How did Cc1sc2ncn(CC(=O)N3CCN(Cc4ccc5c(c4)OCO5)CC3)c(=O)c2c1S(=O)(=O)N1CCOCC1 do in these assays?
TEAD-YAP block: inactive; GPR151 ag: inactive; MITF primary: inactive; FBW7 act: inactive

Results for CC(=O)CC(c1ccccc1)C(CC(C)=O)c1ccccc1 (stereo not drawn) ?
TEAD-YAP block: inactive; GPR151 ag: inactive; MITF primary: inactive; FBW7 act: inactive

How did O=C(Nc1ccc(N2CCOCC2)cc1)NC1CCCCC1 do in these assays?
TEAD-YAP block: inactive; GPR151 ag: inactive; MITF primary: 72; FBW7 act: inactive; MITF confirm: inactive; AlphaScreen intf2: inactive

Results for COCCn1c(CCC(=O)NCc2ccc(Cl)cc2)nc2cccnc21 ?
TEAD-YAP block: inactive; GPR151 ag: inactive; MITF primary: inactive; FBW7 act: inactive

How did O=C(c1c(F)cccc1F)N1CCN(c2ccc(Cl)cc2)CC1 do in these assays?
TEAD-YAP block: inactive; GPR151 ag: inactive; MITF primary: inactive; FBW7 act: inactive

How did O=[N+]([O-])c1ccccc1CN1CCN(CCO)CC1 do in these assays?
TEAD-YAP block: inactive; GPR151 ag: inactive; MITF primary: 77; FBW7 act: inactive; MITF confirm: inactive; AlphaScreen intf2: inactive

How did O=C(C1CCNCC1)N1CCN(Cc2ccc3c(c2)OCO3)CC1 do in these assays?
TEAD-YAP block: inactive; GPR151 ag: inactive; MITF primary: 56.5; FBW7 act: inactive; MITF confirm: inactive; AlphaScreen intf2: inactive

How did C/C=C/c1ccc(OCCCCNCCN(C)C)c(OC)c1 do in these assays?
TEAD-YAP block: inactive; GPR151 ag: inactive; MITF primary: inactive; FBW7 act: inactive

Results for CN(CCNC(=O)CC1Oc2ccccc2NC1=O)C1CCCCC1 (stereo not drawn) ?
TEAD-YAP block: inactive; GPR151 ag: inactive; MITF primary: inactive; FBW7 act: inactive

How did CC(C)c1cccc(C(C)C)c1NC(=O)CNCCO do in these assays?
TEAD-YAP block: inactive; GPR151 ag: inactive; MITF primary: 53.0; FBW7 act: inactive; MITF confirm: inactive; AlphaScreen intf2: inactive

How did CCOC(=O)c1c(NC(=O)c2ccccc2)sc(C(=O)Nc2ccccc2F)c1C do in these assays?
TEAD-YAP block: inactive; GPR151 ag: inactive; MITF primary: inactive; FBW7 act: inactive

What do the screens show for `NC(=O)CSc1ccc(C(N)=O)cc1[N+](=O)[O-]`?
TEAD-YAP block: inactive; GPR151 ag: inactive; MITF primary: 63.7; FBW7 act: inactive; MITF confirm: 38.8; AS interf DR: inactive; AlphaScreen intf2: inactive

What do the screens show for `CCN(CC(=O)NCc1ccc(F)cc1)C(=O)COc1ccc(C(=O)c2ccccc2)cc1`?
TEAD-YAP block: inactive; GPR151 ag: inactive; MITF primary: inactive; FBW7 act: inactive

How did COc1cccc(Nc2nc(-c3ccccc3Cl)nc3ccccc23)c1 do in these assays?
TEAD-YAP block: inactive; GPR151 ag: inactive; MITF primary: 52.3; FBW7 act: inactive; MITF confirm: inactive; AlphaScreen intf2: inactive

Results for CC1(C)CC(=NNC(=O)c2ccncc2)CC(C)(C)N1 ?
TEAD-YAP block: inactive; GPR151 ag: inactive; MITF primary: inactive; FBW7 act: inactive

What do the screens show for `CC(=O)n1cc(C(=O)c2cc(Cl)ccc2O)cn1`?
TEAD-YAP block: inactive; GPR151 ag: inactive; MITF primary: inactive; FBW7 act: inactive

Results for COc1cccc(C(=O)N[C@H]2C[C@H]3C(=O)N[C@H](C)C(=O)N3C2)c1 ?
TEAD-YAP block: inactive; GPR151 ag: inactive; MITF primary: 65.9; FBW7 act: inactive; MITF confirm: inactive; AlphaScreen intf2: inactive

Results for CCOC(=O)c1c(NC(=O)c2cc(-c3ccccc3C)nc3ccccc23)sc2c1CCCCCC2 ?
TEAD-YAP block: inactive; GPR151 ag: inactive; MITF primary: 69; FBW7 act: inactive; MITF confirm: inactive; AlphaScreen intf2: inactive

How did COc1ccc(CN2CCN(Cc3ccccn3)CC2)c(OC)c1OC do in these assays?
TEAD-YAP block: inactive; GPR151 ag: inactive; MITF primary: 59; FBW7 act: inactive; MITF confirm: inactive; AlphaScreen intf2: inactive

What do the screens show for `O=C(CNCCN1CCOCC1)Nc1ccccc1N1CCOCC1`?
TEAD-YAP block: inactive; GPR151 ag: inactive; MITF primary: 63.9; FBW7 act: inactive; MITF confirm: inactive; AlphaScreen intf2: inactive

Results for COc1cc(N)ccc1NC(=O)CSc1ncnc2sc3c(c12)CCCC3 ?
TEAD-YAP block: inactive; GPR151 ag: inactive; MITF primary: 79; FBW7 act: inactive; MITF confirm: inactive; AlphaScreen intf2: inactive

Results for Cc1cccc(NC(=O)CNCCCN2CCOCC2)c1C ?
TEAD-YAP block: inactive; GPR151 ag: inactive; MITF primary: 76; FBW7 act: inactive; MITF confirm: inactive; AlphaScreen intf2: inactive

Results for CC(C)(C)OC(=O)N1CCC(Nc2nccc(-c3ccc(S(C)(=O)=O)cc3)n2)CC1 ?
TEAD-YAP block: inactive; GPR151 ag: inactive; MITF primary: inactive; FBW7 act: inactive

Results for CN(CC(=O)Nc1ccc(F)c(F)c1F)C(=O)[C@@H]1CCCN1C(=O)c1cccs1 ?
TEAD-YAP block: inactive; GPR151 ag: inactive; MITF primary: inactive; FBW7 act: inactive

Results for O=c1[nH]c(=O)n(-c2ccccc2)c(O)c1C=NC12CC3CC(CC(C3)C1)C2 ?
TEAD-YAP block: inactive; GPR151 ag: inactive; MITF primary: inactive; FBW7 act: inactive

What do the screens show for `COc1ccc2c(c1)C(C)CC(C)(C)N2C(=O)CNCc1ccco1` (stereo not drawn)?
TEAD-YAP block: inactive; GPR151 ag: inactive; MITF primary: 57.2; FBW7 act: inactive; MITF confirm: inactive; AlphaScreen intf2: inactive

Results for O=C(Nc1nc2ccccc2s1)c1ccc(N2C(=O)CCC2=O)cc1 ?
TEAD-YAP block: inactive; GPR151 ag: inactive; MITF primary: inactive; FBW7 act: inactive

How did CC1(C)CC(=O)C2=C(C1)OC1=C(C(=O)CC(C)(C)C1)C2c1cccs1 do in these assays?
TEAD-YAP block: inactive; GPR151 ag: inactive; MITF primary: inactive; FBW7 act: inactive

How did Cc1ccc(NC(=O)CN2CCC(Cn3cnc4ccccc43)CC2)cc1Cl do in these assays?
TEAD-YAP block: inactive; GPR151 ag: inactive; MITF primary: 69.7; FBW7 act: inactive; MITF confirm: inactive; AlphaScreen intf2: inactive

How did CCOC(=O)CN1CCC(Cn2cnc3ccccc32)CC1 do in these assays?
TEAD-YAP block: inactive; GPR151 ag: inactive; MITF primary: 79.2; FBW7 act: inactive; MITF confirm: inactive; AlphaScreen intf2: inactive
